# Columns and labels:
# Assay in all cases: DAPPL (digital affinity profiling via proximity ligation, sequencing); 10 mM Tris-HCl pH 7.5, 50 mM NaCl, 1 mM DTT, 4% glycerol, room temperature, 30 min; GST-TFs on glutathione beads, 16-mer random dsDNA library, 0.1% formaldehyde crosslink after washing; high values mean tight binding
# FLI1 = molecular target: T1, FLI1 (Homo sapiens, UniProt Q01543 1-452); settings: protein: recombinant; tags: N-terminal GST; dsDNA, one strand shown
# T1 sequence: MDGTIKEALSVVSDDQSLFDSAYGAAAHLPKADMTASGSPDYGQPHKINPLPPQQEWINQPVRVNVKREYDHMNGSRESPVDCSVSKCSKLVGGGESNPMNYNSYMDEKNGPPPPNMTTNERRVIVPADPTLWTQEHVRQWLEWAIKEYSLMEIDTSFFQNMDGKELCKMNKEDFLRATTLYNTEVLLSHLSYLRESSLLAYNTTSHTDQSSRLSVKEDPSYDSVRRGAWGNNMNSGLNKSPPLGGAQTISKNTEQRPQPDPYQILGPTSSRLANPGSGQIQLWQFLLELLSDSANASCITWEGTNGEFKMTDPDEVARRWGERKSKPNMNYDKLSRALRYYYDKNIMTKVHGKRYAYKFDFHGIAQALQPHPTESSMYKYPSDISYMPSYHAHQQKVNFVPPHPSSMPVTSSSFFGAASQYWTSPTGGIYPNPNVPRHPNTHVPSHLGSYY
# How it was run: (§1)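 Human transcription factors carrying a GST fusion were produced in yeast, bound to glutathione beads, tagged with DNA barcodes and pooled together with a tag-only sample. Each pool was held with 200 nmole of a random double-stranded 16-mer DNA library in Tris/NaCl/DTT/glycerol buffer for 30 min at room temperature, then washed, crosslinked in 0.1% formaldehyde, proximity-ligated with BsaI/T4 ligase (1 h, 37 °C), PCR-amplified and sequenced on an Illumina NextSeq500. Binding signal is the read frequency of each hexamer for a given factor divided by its frequency in the tag-only sample.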
# ELK1 = molecular target: T2, ELK1 (Homo sapiens, UniProt P19419 1-428); settings: protein: recombinant; tags: N-terminal GST; dsDNA, one strand shown
# T2 sequence: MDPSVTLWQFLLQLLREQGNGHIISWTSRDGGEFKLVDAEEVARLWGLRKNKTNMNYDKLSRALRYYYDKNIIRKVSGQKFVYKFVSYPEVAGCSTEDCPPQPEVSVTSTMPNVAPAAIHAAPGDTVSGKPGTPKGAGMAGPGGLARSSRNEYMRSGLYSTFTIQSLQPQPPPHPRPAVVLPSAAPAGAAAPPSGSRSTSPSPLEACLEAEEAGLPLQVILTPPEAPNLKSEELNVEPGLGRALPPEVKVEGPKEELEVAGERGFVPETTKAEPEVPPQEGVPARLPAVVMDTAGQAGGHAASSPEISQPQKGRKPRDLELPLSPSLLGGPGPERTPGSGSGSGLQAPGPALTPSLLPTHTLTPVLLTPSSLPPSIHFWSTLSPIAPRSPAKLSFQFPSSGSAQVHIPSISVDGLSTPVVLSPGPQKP
# How it was run: as §1
# GABPA = molecular target: T3, GABPA (Homo sapiens, UniProt Q06546 1-454); settings: protein: recombinant; tags: N-terminal GST; dsDNA, one strand shown
# T3 sequence: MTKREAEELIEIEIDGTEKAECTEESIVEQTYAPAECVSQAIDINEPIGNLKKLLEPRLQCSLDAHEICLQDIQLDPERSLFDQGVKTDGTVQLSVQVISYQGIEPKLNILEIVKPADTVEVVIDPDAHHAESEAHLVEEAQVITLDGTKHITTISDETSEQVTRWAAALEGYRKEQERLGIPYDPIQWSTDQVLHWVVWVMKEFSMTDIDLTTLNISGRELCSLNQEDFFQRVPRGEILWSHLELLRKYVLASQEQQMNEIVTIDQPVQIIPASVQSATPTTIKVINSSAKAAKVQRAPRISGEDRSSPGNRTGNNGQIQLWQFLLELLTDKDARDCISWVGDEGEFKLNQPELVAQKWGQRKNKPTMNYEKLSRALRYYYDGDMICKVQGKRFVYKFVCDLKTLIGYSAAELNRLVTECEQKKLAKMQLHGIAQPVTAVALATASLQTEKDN
# How it was run: as §1
# ERG = molecular target: T4, ERG (Homo sapiens, UniProt P11308 1-479); settings: protein: recombinant; tags: N-terminal GST; dsDNA, one strand shown
# T4 sequence: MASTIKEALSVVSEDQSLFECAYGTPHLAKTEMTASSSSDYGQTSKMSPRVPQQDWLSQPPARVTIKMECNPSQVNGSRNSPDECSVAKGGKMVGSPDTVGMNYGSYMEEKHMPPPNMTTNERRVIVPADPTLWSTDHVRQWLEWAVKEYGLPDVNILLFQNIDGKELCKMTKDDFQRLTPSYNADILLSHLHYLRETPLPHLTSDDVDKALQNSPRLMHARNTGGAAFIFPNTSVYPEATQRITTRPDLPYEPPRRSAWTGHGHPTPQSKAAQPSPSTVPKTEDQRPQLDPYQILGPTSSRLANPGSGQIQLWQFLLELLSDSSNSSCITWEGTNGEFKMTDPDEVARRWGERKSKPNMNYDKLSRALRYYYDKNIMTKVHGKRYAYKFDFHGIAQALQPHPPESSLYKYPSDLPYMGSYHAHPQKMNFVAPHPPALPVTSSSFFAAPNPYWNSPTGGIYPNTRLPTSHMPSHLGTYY
# How it was run: as §1
# ELF1 = ELF1 (Homo sapiens, UniProt P32519 1-619); settings: protein: recombinant; tags: N-terminal GST; dsDNA, one strand shown
# How it was run: as §1
# EHF = molecular target: T5, EHF (Homo sapiens, UniProt Q9NZC4 1-300); settings: protein: recombinant; tags: N-terminal GST; dsDNA, one strand shown
# T5 sequence: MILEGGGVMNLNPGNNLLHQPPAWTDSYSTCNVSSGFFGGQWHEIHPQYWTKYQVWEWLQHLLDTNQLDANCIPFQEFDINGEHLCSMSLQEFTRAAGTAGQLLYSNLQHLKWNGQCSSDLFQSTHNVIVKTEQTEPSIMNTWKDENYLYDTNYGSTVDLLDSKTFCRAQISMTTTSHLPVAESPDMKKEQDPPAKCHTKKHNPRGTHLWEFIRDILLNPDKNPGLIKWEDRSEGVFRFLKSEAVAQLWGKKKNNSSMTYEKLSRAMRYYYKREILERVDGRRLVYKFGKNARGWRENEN
# How it was run: as §1
# SPI1 = SPI1 (Homo sapiens, UniProt P17947 1-270); settings: protein: recombinant; tags: N-terminal GST; dsDNA, one strand shown
# How it was run: as §1
# SPIB = SPIB (Homo sapiens, UniProt Q01892 1-262); settings: protein: recombinant; tags: N-terminal GST; dsDNA, one strand shown
# How it was run: as §1
# ELK3 = molecular target: T6, ELK3 (Homo sapiens, UniProt P41970 1-407); settings: protein: recombinant; tags: N-terminal GST; dsDNA, one strand shown
# T6 sequence: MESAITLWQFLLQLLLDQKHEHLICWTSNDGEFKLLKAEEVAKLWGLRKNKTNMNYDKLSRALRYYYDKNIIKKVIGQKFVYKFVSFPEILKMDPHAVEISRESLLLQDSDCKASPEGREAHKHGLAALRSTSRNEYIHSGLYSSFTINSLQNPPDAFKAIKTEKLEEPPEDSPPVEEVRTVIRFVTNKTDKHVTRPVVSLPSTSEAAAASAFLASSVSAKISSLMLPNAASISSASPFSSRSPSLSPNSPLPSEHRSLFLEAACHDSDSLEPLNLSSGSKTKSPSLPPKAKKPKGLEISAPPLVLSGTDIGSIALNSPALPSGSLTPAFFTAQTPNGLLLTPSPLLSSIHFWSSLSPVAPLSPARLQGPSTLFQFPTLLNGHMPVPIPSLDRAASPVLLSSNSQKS
# How it was run: as §1
# FEV = molecular target: T7, FEV (Homo sapiens, UniProt Q99581 1-238); settings: protein: recombinant; tags: N-terminal GST; dsDNA, one strand shown
# T7 sequence: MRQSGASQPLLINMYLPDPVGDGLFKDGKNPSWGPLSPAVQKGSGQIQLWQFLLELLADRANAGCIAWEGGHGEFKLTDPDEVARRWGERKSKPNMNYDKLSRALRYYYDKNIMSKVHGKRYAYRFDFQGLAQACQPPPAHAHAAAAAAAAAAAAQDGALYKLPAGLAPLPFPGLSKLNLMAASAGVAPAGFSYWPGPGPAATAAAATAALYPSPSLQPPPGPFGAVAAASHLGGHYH
# How it was run: as §1
# ETV5 = ETV5 (Homo sapiens, UniProt P41161 1-510); settings: protein: recombinant; tags: N-terminal GST; dsDNA, one strand shown
# How it was run: as §1
# HSF1 = HSF1 (Homo sapiens, UniProt Q00613 1-529); settings: protein: recombinant; tags: N-terminal GST; chain copies: 3; dsDNA, one strand shown
# How it was run: as §1
# SPIC = molecular target: T8, SPIC (Homo sapiens, UniProt Q8N5J4 1-248); settings: protein: recombinant; tags: N-terminal GST; dsDNA, one strand shown
# T8 sequence: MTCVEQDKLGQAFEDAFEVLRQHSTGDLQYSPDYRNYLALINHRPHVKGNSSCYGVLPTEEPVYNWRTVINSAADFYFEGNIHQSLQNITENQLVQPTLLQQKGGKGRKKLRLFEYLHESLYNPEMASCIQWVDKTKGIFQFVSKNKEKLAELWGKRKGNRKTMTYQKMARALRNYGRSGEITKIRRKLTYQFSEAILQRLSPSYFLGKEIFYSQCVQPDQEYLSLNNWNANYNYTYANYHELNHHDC
# How it was run: as §1
# ELF4 = ELF4 (Homo sapiens, UniProt Q99607 1-663); settings: protein: recombinant; tags: N-terminal GST; dsDNA, one strand shown
# How it was run: as §1
# ELK4 = molecular target: T9, ELK4 (Homo sapiens, UniProt P28324-2 1-405); settings: protein: recombinant; tags: N-terminal GST; dsDNA, one strand shown
# T9 sequence: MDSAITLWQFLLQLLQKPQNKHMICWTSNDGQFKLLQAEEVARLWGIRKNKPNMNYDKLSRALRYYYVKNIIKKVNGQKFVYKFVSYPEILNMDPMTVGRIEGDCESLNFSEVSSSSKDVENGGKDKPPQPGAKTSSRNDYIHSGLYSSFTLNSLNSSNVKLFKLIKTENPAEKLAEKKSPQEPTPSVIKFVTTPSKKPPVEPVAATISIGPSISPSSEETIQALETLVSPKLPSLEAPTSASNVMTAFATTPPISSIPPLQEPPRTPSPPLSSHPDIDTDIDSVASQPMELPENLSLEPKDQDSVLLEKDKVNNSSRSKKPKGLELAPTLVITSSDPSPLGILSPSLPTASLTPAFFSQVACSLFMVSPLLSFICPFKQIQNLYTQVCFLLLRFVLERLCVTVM
# How it was run: as §1
# ETV2 = molecular target: T10, ETV2 (Homo sapiens, UniProt O00321 1-342); settings: protein: recombinant; tags: N-terminal GST; dsDNA, one strand shown
# T10 sequence: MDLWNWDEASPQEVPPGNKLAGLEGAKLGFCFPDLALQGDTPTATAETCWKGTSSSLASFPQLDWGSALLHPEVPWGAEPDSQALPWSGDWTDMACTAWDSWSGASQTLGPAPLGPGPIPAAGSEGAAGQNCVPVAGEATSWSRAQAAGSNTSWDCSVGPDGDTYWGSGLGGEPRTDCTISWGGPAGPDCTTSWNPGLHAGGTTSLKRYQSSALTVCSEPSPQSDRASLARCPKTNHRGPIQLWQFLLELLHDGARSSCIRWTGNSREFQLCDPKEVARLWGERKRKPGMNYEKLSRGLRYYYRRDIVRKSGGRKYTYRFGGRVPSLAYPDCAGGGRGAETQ
# How it was run: as §1
# ELF3 = molecular target: T11, ELF3 (Homo sapiens, UniProt P78545 1-371); settings: protein: recombinant; tags: N-terminal GST; dsDNA, one strand shown
# T11 sequence: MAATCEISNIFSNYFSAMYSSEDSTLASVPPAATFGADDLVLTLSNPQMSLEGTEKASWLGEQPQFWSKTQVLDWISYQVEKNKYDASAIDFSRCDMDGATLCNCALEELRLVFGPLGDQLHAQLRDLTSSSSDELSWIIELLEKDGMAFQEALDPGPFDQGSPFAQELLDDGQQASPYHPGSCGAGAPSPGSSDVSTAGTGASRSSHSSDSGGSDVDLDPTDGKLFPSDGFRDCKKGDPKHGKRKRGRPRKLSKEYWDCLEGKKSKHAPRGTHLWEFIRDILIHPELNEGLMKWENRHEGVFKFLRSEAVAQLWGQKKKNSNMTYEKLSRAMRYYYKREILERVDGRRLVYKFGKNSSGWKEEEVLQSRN
# How it was run: as §1
# CRX = CRX (Homo sapiens, UniProt O43186 1-299); settings: protein: recombinant; tags: N-terminal GST; dsDNA, one strand shown
# How it was run: as §1
# ETV1 = ETV1 (Homo sapiens, UniProt P50549 1-477); settings: protein: recombinant; tags: N-terminal GST; dsDNA, one strand shown
# How it was run: as §1
# Sequence of HSF1 (Q00613 whole entry): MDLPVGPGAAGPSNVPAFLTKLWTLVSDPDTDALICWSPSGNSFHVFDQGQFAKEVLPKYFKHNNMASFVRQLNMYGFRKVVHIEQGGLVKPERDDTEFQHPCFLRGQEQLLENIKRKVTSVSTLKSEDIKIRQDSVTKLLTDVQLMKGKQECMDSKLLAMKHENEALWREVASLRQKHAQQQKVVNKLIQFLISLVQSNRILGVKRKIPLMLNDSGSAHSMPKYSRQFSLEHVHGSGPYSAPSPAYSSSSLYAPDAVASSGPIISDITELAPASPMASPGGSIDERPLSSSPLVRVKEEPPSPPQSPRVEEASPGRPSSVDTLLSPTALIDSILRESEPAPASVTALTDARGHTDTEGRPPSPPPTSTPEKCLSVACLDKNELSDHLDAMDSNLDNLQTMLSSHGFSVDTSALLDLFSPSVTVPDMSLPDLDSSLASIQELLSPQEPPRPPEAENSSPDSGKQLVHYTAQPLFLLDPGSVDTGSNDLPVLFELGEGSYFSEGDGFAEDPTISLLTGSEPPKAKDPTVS
# Sequence of ELF1 (P32519 whole entry): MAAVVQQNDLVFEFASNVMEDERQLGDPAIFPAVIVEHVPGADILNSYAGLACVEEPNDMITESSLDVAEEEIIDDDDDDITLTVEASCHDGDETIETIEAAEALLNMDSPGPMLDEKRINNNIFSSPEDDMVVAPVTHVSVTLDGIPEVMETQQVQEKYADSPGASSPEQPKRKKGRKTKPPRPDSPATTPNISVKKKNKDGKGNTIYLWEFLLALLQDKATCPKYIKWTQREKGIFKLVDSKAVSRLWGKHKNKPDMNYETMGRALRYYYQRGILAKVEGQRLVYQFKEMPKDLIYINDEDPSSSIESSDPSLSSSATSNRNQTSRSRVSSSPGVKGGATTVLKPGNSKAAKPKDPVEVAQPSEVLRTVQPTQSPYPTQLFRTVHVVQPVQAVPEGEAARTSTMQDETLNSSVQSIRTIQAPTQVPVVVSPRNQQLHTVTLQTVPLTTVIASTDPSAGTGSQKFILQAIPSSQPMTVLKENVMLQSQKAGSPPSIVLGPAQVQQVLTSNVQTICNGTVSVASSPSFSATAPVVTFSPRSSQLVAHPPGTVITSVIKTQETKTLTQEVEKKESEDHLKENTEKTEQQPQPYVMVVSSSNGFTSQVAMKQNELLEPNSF
# Sequence of CRX (O43186 whole entry): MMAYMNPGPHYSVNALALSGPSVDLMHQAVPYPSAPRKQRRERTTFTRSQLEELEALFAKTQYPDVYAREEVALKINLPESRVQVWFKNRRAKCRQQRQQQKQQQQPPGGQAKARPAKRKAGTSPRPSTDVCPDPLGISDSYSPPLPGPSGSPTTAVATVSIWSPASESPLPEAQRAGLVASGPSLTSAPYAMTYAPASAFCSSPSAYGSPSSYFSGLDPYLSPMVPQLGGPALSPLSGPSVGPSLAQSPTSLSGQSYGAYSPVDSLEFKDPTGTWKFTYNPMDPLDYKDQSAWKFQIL
# Sequence of ETV5 (P41161 whole entry): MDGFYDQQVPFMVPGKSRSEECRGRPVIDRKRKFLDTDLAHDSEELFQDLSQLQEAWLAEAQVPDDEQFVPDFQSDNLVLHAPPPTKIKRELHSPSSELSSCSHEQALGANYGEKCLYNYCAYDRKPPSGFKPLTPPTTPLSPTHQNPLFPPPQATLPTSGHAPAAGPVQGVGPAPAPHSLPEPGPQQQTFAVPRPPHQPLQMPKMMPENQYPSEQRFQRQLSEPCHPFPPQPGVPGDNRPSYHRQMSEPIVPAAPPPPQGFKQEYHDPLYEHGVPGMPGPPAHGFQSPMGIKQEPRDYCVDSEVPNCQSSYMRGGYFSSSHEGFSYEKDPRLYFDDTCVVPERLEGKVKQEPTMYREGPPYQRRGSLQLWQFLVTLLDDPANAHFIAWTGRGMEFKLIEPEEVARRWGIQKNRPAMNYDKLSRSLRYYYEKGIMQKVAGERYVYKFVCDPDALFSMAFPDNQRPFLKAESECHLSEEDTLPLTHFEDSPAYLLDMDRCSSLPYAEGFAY
# Sequence of SPIB (Q01892 whole entry): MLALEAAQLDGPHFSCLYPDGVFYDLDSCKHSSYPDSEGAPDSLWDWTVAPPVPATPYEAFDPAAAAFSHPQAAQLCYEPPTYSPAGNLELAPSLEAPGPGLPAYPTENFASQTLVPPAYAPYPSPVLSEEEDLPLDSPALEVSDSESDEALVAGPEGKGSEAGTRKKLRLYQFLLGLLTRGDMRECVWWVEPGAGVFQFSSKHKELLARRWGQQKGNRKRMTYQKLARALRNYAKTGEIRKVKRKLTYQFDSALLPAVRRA
# Sequence of ELF4 (Q99607 whole entry): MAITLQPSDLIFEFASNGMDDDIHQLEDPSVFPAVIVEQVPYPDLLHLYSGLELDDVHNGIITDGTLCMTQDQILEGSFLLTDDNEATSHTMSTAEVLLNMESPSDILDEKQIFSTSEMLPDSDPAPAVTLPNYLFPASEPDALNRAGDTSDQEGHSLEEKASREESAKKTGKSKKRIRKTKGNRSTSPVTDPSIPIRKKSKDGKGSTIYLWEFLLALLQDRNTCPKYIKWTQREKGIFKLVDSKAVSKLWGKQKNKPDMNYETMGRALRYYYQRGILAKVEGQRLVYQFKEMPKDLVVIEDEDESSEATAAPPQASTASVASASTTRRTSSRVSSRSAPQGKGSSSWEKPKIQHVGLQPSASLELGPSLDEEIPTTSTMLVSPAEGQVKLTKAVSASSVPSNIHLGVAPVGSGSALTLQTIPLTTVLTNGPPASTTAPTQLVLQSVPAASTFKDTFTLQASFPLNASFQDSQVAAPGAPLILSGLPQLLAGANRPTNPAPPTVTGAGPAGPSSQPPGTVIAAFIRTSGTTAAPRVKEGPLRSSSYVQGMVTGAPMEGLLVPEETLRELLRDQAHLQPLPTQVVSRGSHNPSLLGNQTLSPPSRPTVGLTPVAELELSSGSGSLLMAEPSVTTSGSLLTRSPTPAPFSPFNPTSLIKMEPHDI
# Sequence of ETV1 (P50549 whole entry): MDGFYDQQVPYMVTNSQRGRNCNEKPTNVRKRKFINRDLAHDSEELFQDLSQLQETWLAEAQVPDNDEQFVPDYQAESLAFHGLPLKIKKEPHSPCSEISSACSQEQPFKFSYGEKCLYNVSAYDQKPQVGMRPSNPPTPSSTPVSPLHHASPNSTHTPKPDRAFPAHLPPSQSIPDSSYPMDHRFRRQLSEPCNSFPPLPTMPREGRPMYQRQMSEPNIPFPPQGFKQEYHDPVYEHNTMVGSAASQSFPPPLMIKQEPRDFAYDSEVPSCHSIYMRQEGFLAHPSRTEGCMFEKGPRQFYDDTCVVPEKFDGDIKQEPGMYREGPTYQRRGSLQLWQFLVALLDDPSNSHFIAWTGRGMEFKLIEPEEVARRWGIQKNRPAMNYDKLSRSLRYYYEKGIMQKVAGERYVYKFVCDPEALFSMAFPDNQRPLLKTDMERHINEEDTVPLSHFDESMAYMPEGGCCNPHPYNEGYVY
sequence,measurement,setting,value
ATCACT,binding signal,FLI1,"1.19 fold enrichment (6-mer frequency, TF over GST control)"
same,binding signal,ELK1,"1.16 fold enrichment (6-mer frequency, TF over GST control)"
same,binding signal,GABPA,"1.19 fold enrichment (6-mer frequency, TF over GST control)"
same,binding signal,ERG,"1.28 fold enrichment (6-mer frequency, TF over GST control)"
same,binding signal,ELF1,"1.34 fold enrichment (6-mer frequency, TF over GST control)"
same,binding signal,EHF,"1.15 fold enrichment (6-mer frequency, TF over GST control)"
same,binding signal,SPI1,"1.32 fold enrichment (6-mer frequency, TF over GST control)"
same,binding signal,SPIB,"1.38 fold enrichment (6-mer frequency, TF over GST control)"
same,binding signal,ELK3,"1.18 fold enrichment (6-mer frequency, TF over GST control)"
same,binding signal,FEV,"1.25 fold enrichment (6-mer frequency, TF over GST control)"
same,binding signal,ETV5,"1.2 fold enrichment (6-mer frequency, TF over GST control)"
same,binding signal,HSF1,"1.14 fold enrichment (6-mer frequency, TF over GST control)"
same,binding signal,SPIC,"1.34 fold enrichment (6-mer frequency, TF over GST control)"
same,binding signal,ELF4,"1.23 fold enrichment (6-mer frequency, TF over GST control)"
same,binding signal,ELK4,"1.45 fold enrichment (6-mer frequency, TF over GST control)"
same,binding signal,ETV2,"1.29 fold enrichment (6-mer frequency, TF over GST control)"
same,binding signal,ELF3,"1.35 fold enrichment (6-mer frequency, TF over GST control)"
same,binding signal,CRX,"1.29 fold enrichment (6-mer frequency, TF over GST control)"
same,binding signal,ETV1,"1.2 fold enrichment (6-mer frequency, TF over GST control)"
